Compounds with a hit are over-represented: about 3.5% of the library has one in this group of screens.
M1 antag – antagonists of human M1 muscarinic receptor | P11229 | CHO-K1 hM1, Fluo-8 calcium fluorescence, ACh EC80 antagonist | inhibition, % at 3 µM | 360,000 compounds, 1.3% hits;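 active means percent inhibition above its own plate's cutoff, namely the mean of that plate's compound wells plus 3 SD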;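 further: peak over basal fluorescence ratio during 140 s after agonist addition; 0% = ACh EC80 plus DMSO and 100% = DMSO alone without agonist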
Target sequence (P11229 whole entry, looked up): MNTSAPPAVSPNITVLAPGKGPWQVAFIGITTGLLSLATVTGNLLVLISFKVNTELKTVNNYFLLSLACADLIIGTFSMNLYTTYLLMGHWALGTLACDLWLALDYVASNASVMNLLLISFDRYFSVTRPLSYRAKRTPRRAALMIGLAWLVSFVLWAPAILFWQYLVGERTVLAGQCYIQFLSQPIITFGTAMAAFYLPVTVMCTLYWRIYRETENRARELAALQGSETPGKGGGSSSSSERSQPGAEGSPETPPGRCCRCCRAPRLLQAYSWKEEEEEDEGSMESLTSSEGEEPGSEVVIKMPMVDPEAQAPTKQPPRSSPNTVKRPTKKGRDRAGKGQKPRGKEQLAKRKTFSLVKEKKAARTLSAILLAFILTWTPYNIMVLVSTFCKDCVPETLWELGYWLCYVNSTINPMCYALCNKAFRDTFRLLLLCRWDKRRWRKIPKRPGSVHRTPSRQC
CHRM1 agonist – human M1 muscarinic receptor agonism. P11229. CHO-K1 hM1, Fluo-8 calcium fluorescence, agonist mode; 0% DMSO, 100% acetylcholine EC100. activation, % at 3 µM. 360,000 compounds, 0.33% hits;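 active means activation above the run's mean compound activation plus 3 SD, cut at about 16% in these data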;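 further: peak over basal fluorescence ratio within a 140 s kinetic read after compound addition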
Myeloid diff MLP – promotes myeloid progenitor differentiation; 360,000 compounds, 1% hits; ER-HoxA9 myeloid progenitors, lysozyme-GFP differentiation, flow cytometry; calls only at 10 µM;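 active means normalized GFP-positive differentiation at or above the plate's own cutoff, the solvent-only control mean plus 3 SD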;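 further: cells exposed to compound for four days before flow analysis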
M1 PAM – potentiates human M1 receptor response to acetylcholine; CHO-K1 hM1, Fluo-8 calcium fluorescence, ACh EC20; 0% = ACh EC20, 100% = maximal ACh; activation, % at 3 µM; 360,000 compounds, 0.088% hits; AID 588819; in the data active means activation above about 19%, passing the limit was not always enough
SKN-1 block – C. elegans SKN-1 inhibition; 360,000 compounds, 0.49% hits; inhibition, % at 21.8 µM; AID 624304; C. elegans VP596 Pgst-4::GFP/RFP ratio, acrylamide-induced, 24 h;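 active means interference check ratio from 0.5 to 1.5 plus GFP to RFP signal ratio inhibition reaching or exceeding a fixed threshold, cut at about 30% in these data, passing the limit was not always enough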
ATG4B inhibitor – ATG4B (human) cysteine protease inhibition; 340,000 compounds, 0.51% hits; Q9Y4P1; inhibition, % at 8.33 µM; ATG4B cleavage of LC3-PLA2, NBD-HPC fluorescence, 1 h; in the data active means inhibition above about 40%
Active calls of the source: *; i = inactive; u = inconclusive; x = no result shown; + = active, no number.

SMILES | M1 antag | CHRM1 agonist | Myeloid diff MLP | M1 PAM | SKN-1 block | ATG4B inhibitor
C=CCNC(=O)C1CC(=O)N(c2ccc(OCC(=O)Nc3c(C)cccc3C)cc2)C1 (stereo not drawn) | -6 | -2 | i | 3 | 5 | -2
CC(=O)NCC1CCCN(C(=O)c2ccc(OC3CCN(Cc4ccccn4)CC3)cc2)C1 (stereo not drawn) | 18 | -5 | i | -6 | -7 | -10
CCN1CCN(c2ncc(C(=O)Nc3cc(Cl)c(OC)cc3OC)c3ccccc23)CC1 | 34* | -12 | i | -26 | -5 | -12
Cc1ccc(S(=O)(=O)N(C)C[C@@H]2OCc3cnnn3CCCC(=O)N([C@@H](C)CO)C[C@@H]2C)cc1 | -3 | -3 | i | 6 | -2 | x
CCN(CC(=O)NCc1ccc(F)cc1)Cc1nc2cc(Cl)ccc2c(=O)[nH]1 | 8 | -2 | i | 6 | 65* | -18
COc1nc(-c2ccccc2)cc(-c2ccc3c(c2)OCO3)c1C#N | -9 | -5 | + | 4 | 7 | 1
Cc1cc(C(=O)NNC(=O)/C=C/c2ccco2)c(C)o1 | -9 | 0 | i | 10 | 2 | 5
Cc1cccc2sc(N(CCCN(C)C)C(=O)c3ccco3)nc12 | 76* | 14 | u | -16 | 4 | 20
CC(C)N(CCNCC(O)COc1ccc(C(C)(C)c2ccccc2)cc1)C(C)C (stereo not drawn) | 34* | -4 | i | -19 | -12 | 2
CCCCNC(=O)C[C@@H]1C[C@@]2(C(=O)OC)CC(C)(C)CC=C2N(Cc2ccc3c(c2)OCO3)C1=O | x | x | i | x | 4 | x
CCc1nc2ccc(C(=O)NCCN3CCCC3)cn2c1N(C)Cc1ccc(OC)cc1 | 45* | -10 | i | -28 | -12 | x
CCOC(=O)C1CCN(Cc2cc(Cl)c3ccccc3c2O)CC1 | 10 | 7 | i | -3 | -5 | -6
Cc1ccc(C)c(S(=O)(=O)N2CCN(C(=O)c3ccccc3Cc3ccccc3)CC2)c1 | -2 | -3 | i | 0 | 18 | -2
COc1ccc(OC(=O)Cc2cccc3ccccc23)cc1 | 6 | -3 | i | 2 | -10 | 8
CC(C)NC(=O)CCc1nc2cccnc2n1-c1ccccc1 | -6 | -5 | i | 4 | 1 | -5
Cc1ccc(-c2nnc(N(C)C(=O)c3cccnc3)s2)cn1 | 1 | 0 | i | 14 | -9 | -3
Cc1cccc(C)c1NC(=O)C1C(c2ccc3c(c2)OCO3)=Nc2ccccc2N1C(=O)c1cccc2ccccc12 (stereo not drawn) | x | x | i | x | 9 | x
O=[N+]([O-])c1ccccc1S(=O)(=O)N1CCN(C2CCN(Cc3ccccc3)CC2)CC1 | 54* | -6 | i | -21 | 11 | -7
CC(=O)NC(Cc1ccc(F)cc1)C(=O)N1CCN(C(=O)NCc2ccccc2)CC1 (stereo not drawn) | -5 | -6 | i | 1 | 49* | 2
CCN1CCN(c2ccc(NC(=O)c3ccc(C#N)cc3F)cc2Cl)CC1 | 54* | -8 | i | -27 | -2 | -13
CN(C)c1ccc(/C=C/c2nc3ccccc3s2)cc1 | -10 | 3 | + | 10 | 27 | 9
CSc1nsc(/C=C/Nc2ccc(O)cc2C)c1C#N | -2 | -7 | + | 4 | 70 | 8
Cc1ccc(C(=O)CCS(=O)(=O)c2ccc(Cl)cc2)cc1 | 7 | -3 | + | -5 | 2 | 2
O=C(CN1C(=O)CCOc2ccccc21)Nc1ccc(Cl)c(S(=O)(=O)N2CCOCC2)c1 | -1 | -4 | i | 2 | -2 | -1
N#Cc1ccc(Nc2nc(-c3ccc(O)cc3O)cs2)cc1C(F)(F)F | 1 | -7 | i | -7 | -3 | 41*
O=C(CNc1ccc(Br)cc1)c1ccccc1 | 7 | -1 | i | 1 | 36* | 7
Cc1ccccc1Oc1nc(-c2ccccn2)nc2ccccc12 | 10 | -3 | i | 0 | -1 | 35
O=C(COc1ccc(S(=O)(=O)N2CCCCC2)cc1Cl)N1CCCC1 | -18 | -4 | + | 17 | 0 | -5

Source: PubChem BioAssay
